Assay outcomes from PubChem.
Compounds with a hit are over-represented: about 4.8% of the library has one in this group of screens.
DAX1 inh-1: DAX1 (NR0B1) inhibitors, primary screen, cell-based, HEK293, Gal4-DAX1, luciferase luminescence; inhibition, % at 6.75 µM; HEK293 Gal4-DAX1 luciferase reporter; AID 504766, 2011; 0.99% of 340,000 active; Nuclear receptor subfamily 0 group B member 1 (Homo sapiens), P51843;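 active = inhibition above the mean over all tested compounds plus 3 SD, cut at about 4.2% in these data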;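 note: 0% = DAX1-transfected cells with DMSO and 100% = empty-vector control cells with DMSO; inhibition shows as a rise in luminescence from relieved DAX1 repression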
Target sequence (P51843 207-470 limits assumed): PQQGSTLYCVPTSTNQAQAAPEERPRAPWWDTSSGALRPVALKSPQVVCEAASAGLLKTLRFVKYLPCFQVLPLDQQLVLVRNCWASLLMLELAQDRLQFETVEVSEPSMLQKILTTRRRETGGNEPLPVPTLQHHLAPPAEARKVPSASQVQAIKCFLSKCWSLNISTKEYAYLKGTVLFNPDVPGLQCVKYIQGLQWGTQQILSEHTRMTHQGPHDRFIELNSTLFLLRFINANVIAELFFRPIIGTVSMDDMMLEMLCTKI
hcDAF-12 act: H. contortus DAF-12 nuclear receptor activators, primary screen, cell-based, luminescence, HEK293, lit1-tk-luc reporter | HEK293 hcDAF-12 lit1-tk-luc reporter; 0% DMSO, 100% Δ7-dafachronic acid | activation, % at 6.8 µM | 1.4% of 370,000 active | AID 652067, 2013;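 active = activation above the mean of all tested compounds plus 3 SD, cut at about 5.5% in these data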;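 note: 100% = response to 3 µM Δ7-dafachronic acid high control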
SMARCA2 activ: SMARCA2 (BRM) function activators, primary screen, cell-based, luminescence, high throughput; MG213 cells, MMTV-luciferase reporter, dexamethasone, overnight; activation, % at 9.1 µM; 1% of 370,000 active; AID 652017, 2013; in the data active = activation above about 7.8%;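 note: 0% = vehicle wells and 100% = reference activator wells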
DAX1 inh-2: DAX1 (NR0B1) inhibitors on StAR promoter, primary screen, cell-based, luminescence, SF-1 (NR5A1), full-length DAX-1 | HEK293T StAR-luciferase reporter, SF-1/DAX-1 repression relief | inhibition, % at 6.8 µM | 1.1% of 370,000 active | AID 652010, 2013;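 active = inhibition above the mean over all tested compounds plus 3 SD, cut at about 3.6% in these data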;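 note: 0% = DAX-1 cells with DMSO and 100% = cells lacking DAX-1 with DMSO; higher inhibition means more luminescence from relief of DAX-1 repression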
ssDAF12 agonist: S. stercoralis DAF-12 nuclear receptor activators, primary screen, cell-based, luminescence, HEK293, GRIP1 co-expression, lit1-tk-luc | 1% of 370,000 active | activation, % at 6.8 µM | HEK293 ssDAF-12/GRIP1 lit1-tk-luc reporter; % of 3 µM dafachronic acid response | Nuclear hormone receptor DAF-12 (Strongyloides stercoralis);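 active = activation above the mean over all tested compounds plus 3 SD, cut at about 0.9% in these data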;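 note: 0% = DMSO-only wells and 100% = 3 µM delta7-dafachronic acid wells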
hgDAF-12 ag: H. glycines DAF-12 receptor agonists, primary screen, cell-based, luminescence, HEK293, GAL4 fusion, UAS-luciferase | Nuclear hormone receptor DAF-12 (Heterodera glycines), GAL4 fusion | HEK293 GAL4-hgDAF12 UAS-luciferase reporter, agonist luminescence; normalized to butyrate control | activation, % at 6.8 µM | 1.8% of 370,000 active | AID 687014, 2013;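 active = activation above a cutoff set at the mean of all screened compounds plus 3 SD, cut at about 10% in these data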;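 note: 0% = DMSO wells and 100% = sodium butyrate wells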
DAX1 conf: DAX1 (NR0B1) inhibitors relieving SF-1 repression, confirmation, cell-based, luminescence, HEK293T, full-length DAX-1, SF-1 activated StAR promoter; shares compounds with DAX1 inh-2; HEK293T StAR-promoter luciferase reporter, SF-1/DAX-1 repression; inhibition, % at 6.8 µM; 87% of 2,400 active;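 active = inhibition above the average of every tested compound plus 3 SD, cut at about 3.8% in these data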;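 note: 0% = DAX-1 cells with DMSO and 100% = no DAX-1 control cells with DMSO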
SF1 mutant ctr: StAR reporter signal changes without DAX1, counter-screen for DAX1 inhibitor project, cell-based, luminescence, AF-2 mutant SF-1, transactivation; inhibition, % at 6.8 µM; 78% of 2,400 active; AID 652136, 2013; shares compounds with DAX1 inh-2; HEK293 StAR-luciferase, SF-1 AF2 mutant;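 active = inhibition above the mean of all tested compounds plus 3 SD, cut at about 3% in these data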;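 note: 0% = DAX-1 transfected cells with DMSO and 100% = cells without DAX-1 with DMSO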
SMARCA2 conf: SMARCA2 (BRM) function activators, confirmation, cell-based, luminescence, triplicate. shares compounds with SMARCA2 activ. MG213 cells, MMTV-luciferase with dexamethasone, overnight; MG213 cells expressing E1A, Rb sequestered; DMSO wells 0%, reference activator 100%. activation, % at 9.1 µM. 30% of 3,500 active. AID 652260, 2013;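 active = activation above its plate's cutoff, the mean activation of tested wells plus 3 SD, cut at about 7.9% in these data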
VP16 Luc act: GAL4-VP16 luciferase reporter activation, counter-screen for SMARCA2 (BRM) activator project, cell-based, pG5luc, luminescence, high throughput. shares compounds with SMARCA2 activ. HEK293 GAL4-VP16 pG5luc reporter; scaled: DMSO wells 0%, SAHA wells 100%. activation, % at 9.1 µM. 41% of 3,500 active. AID 686939, 2013;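 active = activation above the solvent-only control well mean plus 3 SD, averaged across control plates, cut at about 5.2% in these data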
LXRb hcDAF ctr: LXR agonists, Gal4 luciferase reporter, confirmation, counter-screen for hcDAF-12 agonist project, cell-based, luminescence, HEK293, H. contortus campaign; HEK293 Gal4-LXR tk-luc reporter, 24 h; normalized: DMSO 0%, positive control 100%; activation, % at 6.8 µM; 3,400 tested, under 10 active; shares compounds with hcDAF-12 act;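 active = mean percent activation of the reporter above a cutoff set as the average over tested compounds plus their standard deviation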
Target sequence (P55055 whole entry, looked up, the tested form may be a part): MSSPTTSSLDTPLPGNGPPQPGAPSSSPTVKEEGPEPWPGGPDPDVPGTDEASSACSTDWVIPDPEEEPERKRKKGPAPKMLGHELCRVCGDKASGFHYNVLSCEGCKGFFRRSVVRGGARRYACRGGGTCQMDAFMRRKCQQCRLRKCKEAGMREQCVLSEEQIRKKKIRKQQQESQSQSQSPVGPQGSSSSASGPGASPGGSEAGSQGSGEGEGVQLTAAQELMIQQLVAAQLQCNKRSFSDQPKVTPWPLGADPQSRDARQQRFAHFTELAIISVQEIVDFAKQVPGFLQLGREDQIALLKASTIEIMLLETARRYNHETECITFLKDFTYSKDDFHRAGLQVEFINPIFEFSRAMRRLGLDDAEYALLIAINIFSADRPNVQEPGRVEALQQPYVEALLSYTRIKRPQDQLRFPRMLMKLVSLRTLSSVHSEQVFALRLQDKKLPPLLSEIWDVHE
hcDAF12 ag: H. contortus DAF-12 receptor agonists, confirmation, cell-based, luminescence, HEK293, lit1-tk-luc, triplicate; shares compounds with hcDAF-12 act; HEK293 hcDAF-12 lit1-tk-luc reporter; % of Δ7-dafachronic acid response; activation, % at 6.8 µM; 61% of 3,400 active;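 active = mean activation across triplicate tests above the threshold derived from the earlier primary screen, cut at about 5.5% in these data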;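 note: 0% = DMSO only wells and 100% = 3 µM Δ7-dafachronic acid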
hgDAF12 conf: H. glycines DAF-12 receptor agonists, confirmation, cell-based, luminescence, HEK293, GAL4-LBD fusion. 80% of 3,300 active. shares compounds with hgDAF-12 ag. HEK293 GAL4-hgDAF12 luciferase reporter, agonist mode; percent of butyrate response. activation, % at 6.8 µM;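 active = mean activation over triplicate wells above the hit cutoff derived from the earlier primary screen, cut at about 11% in these data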;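 note: 0% = DMSO low control and 100% = 2 mM sodium butyrate high control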
LXR ag 2: LXR agonists, Gal4 luciferase reporter, confirmation, counter-screen for hgDAF-12 agonist project, cell-based, luminescence, HEK293, H. glycines campaign; 24 h; shares compounds with hgDAF-12 ag; activation, % at 6.8 µM; 3,300 tested, under 10 active;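 active = mean activation of the triplicate above a set limit carried over from the primary screen, none filed active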
* hit, by the source's call; nt = not tested or not shown.

SMILES | DAX1 inh-1 | hcDAF-12 act | SMARCA2 activ | DAX1 inh-2 | ssDAF12 agonist | hgDAF-12 ag | DAX1 conf | SF1 mutant ctr | hgDAF12 conf | LXR ag 2 | others
CC(/C=N/NC(=O)c1ccccc1C)=C\c1ccccc1 | nt | 2 | -2 | 0 | -1 | 3 | nt | nt | nt | nt
O=C(CN1CCCc2ccccc21)NCc1ccccc1F | nt | 2 | -1 | 0 | 0 | 8 | nt | nt | nt | nt
COc1cc2ccccc2cc1C(=O)NCC(c1cccs1)N(C)C (centres undefined) | 2 | 6.4* | 4 | 10* | 0 | 15* | 12* | 7.1* | 16* | 1
CCN(CC)C(=O)Cn1cc(C(=O)C(=O)NCc2ccco2)c2ccccc21 | 0 | -1 | -1 | 0 | -2 | 0 | nt | nt | nt | nt
COc1ccc(-c2nn(-c3ccccc3)cc2N)cc1 | 2 | 4 | 1 | 5.3* | 0 | 16* | 9.2* | 5.8* | 16* | 0
Cc1ccsc1/C=N/NC(=O)c1ccncc1 | 0 | 2 | 5 | 0 | -1 | 4 | nt | nt | nt | nt
Cc1ccc(OCC(=O)N2CCc3ccccc32)cc1 | 3 | 11* | 2 | 5.1* | 1.6* | 22* | 15* | 9.1* | 13* | 1 | LXRb hcDAF ctr=1;hcDAF12 ag=5.7*
Cc1cccc(N(Cc2ccccc2)C(=O)CN2C(=O)NC3(CCCCC3C)C2=O)c1 (centres undefined) | -1 | 0 | -1 | -2 | -1 | -3 | nt | nt | nt | nt
N/C(=N\OC(=O)c1cc([N+](=O)[O-])ccc1Cl)c1ccccn1 | 4 | -1 | 5 | -1 | -1 | -1 | nt | nt | nt | nt
CCOc1cc(/C=C2\SC(=S)N(Nc3ccccc3)C2=O)ccc1O | 0 | 0 | 4 | 1 | -1 | 3 | nt | nt | nt | nt
Cc1nc(Nc2ccc(C(=O)O)cc2)sc1-c1ccccc1 | 1 | 10* | 9.1* | 5.5* | 2.6* | 17* | 3 | 0 | 10 | 1 | SMARCA2 conf=9.2*;VP16 Luc act=5.4*;LXRb hcDAF ctr=2;hcDAF12 ag=7.2*
Cc1ccc2nc(-c3ccc(SCC(=O)Nc4nc(C)cs4)nc3)[nH]c2c1 | 2 | 5 | 7 | 2 | 0 | 8 | nt | nt | nt | nt
Cc1ccc(N(CC(O)CON=C2c3ccccc3-c3ccccc32)S(C)(=O)=O)cc1 (centres undefined) | 0 | -4 | -5 | 0 | -2 | -1 | nt | nt | nt | nt
CCOc1cccc2cc(C(=O)NCc3ccc(F)cc3)c(=N)oc12 | 0 | -1 | 1 | 0 | 0 | -1 | nt | nt | nt | nt
CC(OC(=O)c1ccc(-n2cnnn2)cc1)C(=O)N(C)c1ccccc1 (centres undefined) | -2 | -2 | -1 | -1 | -1 | -2 | nt | nt | nt | nt
O=C(CSC(=S)N1CCSCC1)c1ccccc1 | 1 | 4 | 5 | 5.0* | 1 | 18* | 12* | 6.9* | 19* | 1
O=C(Nc1cccc(F)c1)c1ccc(-n2cncn2)c2ccoc12 | nt | 9.4* | 12* | 9.0* | 0 | 17* | 16* | 5.4* | 17* | 1 | SMARCA2 conf=8.2*;VP16 Luc act=8.7*;LXRb hcDAF ctr=2;hcDAF12 ag=9.5*
CC1CCN(S(=O)(=O)c2ccc(C(=O)Nc3ncccc3O)cc2)CC1 | 3 | 0 | -3 | 6.3* | 0 | 16* | 8.4* | 4.3* | 15* | 0
Cc1ccc(NC(=O)CSc2nccn2Cc2ccco2)c(C)c1 | 0 | 7.2* | 11* | 6.3* | 0 | 14* | 7.8* | 3.2* | 14* | 1 | SMARCA2 conf=9.9*;VP16 Luc act=6.5*;LXRb hcDAF ctr=1;hcDAF12 ag=7.0*
O=C(Nc1nc2ccccc2[nH]1)C1CCCC1 | 1 | 4 | 1 | 4.9* | 0 | 15* | 6.5* | 5.7* | 13* | 1
CC1CCC(NC(=O)c2cc3c(s2)CCCC3)CC1 (centres undefined) | 2 | 2 | 5 | 6.1* | 0 | 14* | 6.7* | 4.5* | 12* | 0
Cn1cc(C(=O)Nc2ccc(C#N)cc2)c2ccccc2c1=O | 1 | 3 | 5 | 0 | -1 | 2 | nt | nt | nt | nt
